Assay results: paper PMC5540273 (PLoS ONE, 2017)

test system: BLK
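Also: kd values determined as follow-up on hits from a single-replicate KINOMEscan panel screen.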

Compound | Kd [nM]
Cc1ccc(C(=O)Nc2ccc(Nc3ccnc4cc(-c5ccccn5)ccc34)cc2O)cc1.Cl [GW440146] | 63
Cl.NC(=O)c1cccc(Nc2nccc(Nc3ccc(Oc4cccc(Cl)c4)c(Cl)c3)n2)c1 [GW659008] | 2600
COc1cc2nccc(Nc3ccc(NC(=O)c4ccc(C)cc4)c(O)c3)c2cc1OC.Cl [GW440132] | 230

test system: BRAF

Compound | Kd [nM]
COC(=O)c1c(-c2ccccc2)c2cc(OC)ccc2c(=O)n1Cc1ccccc1 | 61
CC(=O)Nc1nc2cnc(Nc3cc(NC(=O)c4cccc(CCC#N)c4)ccc3C)nc2s1 | > 10000
COC(=O)c1c(-c2ccccc2)c2cc(C(=O)O)ccc2c(=O)n1Cc1ccccc1 | 50
CN(C)CCN(C)C(=O)c1cc(-c2ccncc2)c(-c2ccc(Cl)c(O)c2)o1.Cl.Cl [SB-710397] | 45
Cl.O=C(Nc1cccc(-c2nn3ncccc3c2-c2ccnc(Nc3cccnc3)n2)c1)c1c(F)cccc1F [GSK312879] | 62
Cc1cccc(-c2nc(-c3ccc(S(C)(=O)=O)cc3)sc2-c2ccnc(NCCc3ccccc3)c2)c1 | 81

test system: BRSK1

Compound | Kd [nM]
Cc1ccc(NC(=O)Nc2cc(C(C)(C)C)nn2-c2ccccc2)cc1 [GSK1014915] | > 10000
O=C(Nc1n[nH]c2nc(-c3nccs3)c(Br)cc12)C1CCCC1 [SB-742609] | 430
CS(=O)(=O)c1ccc(-c2c(-c3ncn[nH]3)sc(N3CCOCC3)c2C#N)cc1 | > 10000
CCn1c(-c2ccccn2)nc2cnccc21 [SB-736398] | > 10000
Cc1ccc(NC(=O)Nc2cccc(Cl)c2)cc1-c1ccc(C(=O)Nc2ccncc2)cc1 [GSK1398468] | > 10000
O=C(Nc1n[nH]c2nc(-c3nccs3)c(Br)cc12)C1CC1 [SB-742251] | 230

test system: BRSK2

Compound | Kd [nM]
O=C(Nc1n[nH]c2nc(-c3nccs3)c(Br)cc12)C1CCCC1 [SB-742609] | 330
COc1ccccc1CNC(=O)c1cc(C(=O)c2ccccc2C)c[nH]1 [GSK364507] | > 10000
O=C(Nc1n[nH]c2nc(-c3nccs3)c(Br)cc12)C1CC1 [SB-742251] | 140
